# System: tubulin (bovine brain)
# Test: tubulin polymerization end-point dOD, fold change relative to DMSO vehicle; higher = more polymerization (stabilization)
# Settings: 50 µM; 60 min; 37 °C
# Description: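 In-vitro tubulin polymerization assay (Cytoskeleton HTS kit) with 4 mg/ml bovine brain tubulin in G-PEM buffer and compound at 50 uM (0.5% DMSO). Turbidity was read at 340 nm every minute for 1 h at 37 C. The end-point change in OD (dOD) was converted to % fold change relative to the DMSO vehicle (0%), and runs were scaled using DMSO and Taxol controls. The paper calls >20% an effect, 20-40% weak and >40% strong; positive values mean stabilization, negative values destabilization. Scale: negative = destabilization.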
row,SMILES,tubulin polymerization end-point dOD
1,COc1ccc(CCNC(=O)CSc2nc3cc4c(cc3cc2C)OCO4)cc1OC,-49.9%
2,CCOc1ccc(S(=O)(=O)Nc2cc(Br)c3oc(C)c(C(C)=O)c3c2)cc1,-25.4%
3,COc1ccc(Cl)cc1NC(=O)CSc1nnc(-c2ccncc2)n1-c1ccccc1,-50.9%
4,CCc1ccccc1NC(=O)CSc1nc2cc3c(cc2cc1C#N)OCCO3,-23.9%
5,Cc1cccc2cc3c(N)c(C(=O)Nc4ccccc4N4CCOCC4)sc3nc12,411%
6,CCCC(NC(=O)c1cnc(SC)nc1)c1ccc2c(c1)OCCO2 (stereo not given),2.16%
7,CCCn1c(SCC(=O)Nc2ccccc2OC)nnc1-c1cccnc1,-56.1%
8,O=c1c(Cl)c(N2CC=C(c3ccccc3)CC2)cnn1-c1nc2ccccc2[nH]1,-22.9%
9,CCc1ccccc1NC(=O)CSc1nc2cc3c(cc2cc1C#N)OCO3,56.6%
10,O=C(Nc1ncc(Cc2ccc(Cl)cc2)s1)c1cccnc1,7.93%
11,O=C1N/C(=N/N=C/c2ccccc2O)SC1Cc1cc(C(F)(F)F)ccc1Cl (stereo not given),-23%
12,N#Cc1ccc(Cc2cnc(NC(=O)c3ccc4ncsc4c3)s2)cc1,-40.1%
13,Cc1cccc(Cc2cnc(NC(=O)c3ccc(Br)cc3)s2)c1,-17.2%
14,COc1ccc(C)cc1NC(=O)CSc1nc2ccc(C(C)C)cc2cc1C#N,-41.3%
15,CCOC(=O)Nc1nc2ccccc2[nH]1,0.459%
16,O=C(Nc1ncc(Cc2ccccc2Br)s1)c1cccnc1,-64.1%
17,COc1cc(-c2onc3ccc(Cl)cc23)cc(OC)c1OC,95.2%
18,N#Cc1ccc(N2CC[NH+](Cc3ccc(-c4ccccc4Cl)s3)CC2)nc1,-56.2%
19,COc1ccc(-n2nnnc2SCc2cc3c(cc2Br)OCO3)cc1,-14.8%
20,COc1ccc(NC(=O)N(Cc2cc3ccc(C)c(C)c3[nH]c2=O)CC2CCCO2)cc1 (stereo not given),33.3%

row,SMILES,tubulin polymerization end-point dOD
1,CC(=O)c1c(C)[nH]c(C(=O)Nc2ccc(N3CCCC3=O)cc2)c1C,-9.36%
2,Cc1ccc(Nc2nc(N)nc(CN3C(=O)NC(C)(c4ccccc4)C3=O)n2)cc1 (stereo not given),48.1%
3,Cc1cc2cc3c(cc2nc1SCC(=O)NC1CCCC1)OCCO3,10.3%
4,COc1ccccc1-n1c(SCC(=O)Nc2nc(C)cs2)nnc1-c1cccnc1,-51%
5,O=C(Nc1ncc(Cc2ccc(Cl)cc2Cl)s1)c1cnccn1,6.51%
6,COc1ccc2cc(CN(Cc3ccccc3Cl)C(=O)Nc3ccccc3OC)c(=O)[nH]c2c1,-4.53%
7,COc1ccc2cc(CN(CC3CCCO3)C(=O)Nc3ccc(Cl)cc3)c(=O)[nH]c2c1 (stereo not given),-0.367%
8,O=C(Nc1ccc(N2CCCCCC2)cc1)C1COc2ccccc2C1 (stereo not given),37.7%
9,C/C(=N\Nc1cc(-c2ccccc2)nc(C)n1)c1ccc(C)cc1,-7.02%
10,O=C(Nc1ncc(Cc2ccccc2)s1)c1cc(Br)c[nH]1,2.89%
11,Nc1nc(SCC(=O)NC2CCCCC2)nc2sc3c(c12)CCCC3,-12%
12,Cc1cc2cc3c(cc2nc1SCC(=O)Nc1ccccc1C(F)(F)F)OCO3,-12.8%
13,c1ccc(CCc2nc3c4ccccc4ncn3n2)cc1,-31.9%
14,Nc1c(C(=O)c2ccccc2)sc2nc3c(cc12)CCCC3,59.7%
15,Cc1ccc(/C=N\NC(=O)c2cccc(Cl)c2)cc1,3.13%
16,COc1ccccc1-n1c(SCC(=O)Nc2nccs2)nnc1-c1cccnc1,5.05%
17,O=c1[nH]c(/C=C/c2ccccc2F)nc2ccccc12,21.3%
18,Cc1ccc2nc(NC(=O)c3cc(Br)c[nH]3)sc2c1,-51.9%
19,O=c1[nH]c(CSc2ccccc2)nc2sc3c(c12)CCC3,-9.09%
20,Cc1ccc(C2=NN(C(=O)c3ccncc3)C(c3ccccc3F)C2)cc1 (stereo not given),-4.53%
